Results taken from PubChem BioAssay AID1159580 (chemical genetic matrix, 2015).
About 2,000 (36%) of roughly 5,500 compounds were called active. About 18% were inconclusive and are not listed. No stated cut-off is given here; in the data, active means normalized growth mostly below about 0.91 (no sharp cut-off); inconclusive means no clear call, values can overlap the other calls; inactive means mostly above about 0.92. This is one part of the list.

Test: chemical genetic growth profiling, strain panel (AID 1159580);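 further: tested at 20 µM; growth read once vehicle control cultures reached saturation at 30 °C; 1 = growth at the plate median or of vehicle wells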
Settings: S. cerevisiae deletion strains, growth OD

Measured: normalized growth

O=C(O)COc1ccc(Cl)cc1Cl
inactive: locus YAL013W, strain DEP1, stronger effect = lower value 1.01 | locus YAL021C, strain ccr4, stronger effect = lower value 0.997 | locus YAL026C, strain drs2, stronger effect = lower value 1.01 | locus YAL030W, strain snc1, stronger effect = lower value 0.988 | locus YBL061C, strain skt5, stronger effect = lower value 0.997 | locus YBR009C, strain hhf1, stronger effect = lower value 0.992 | locus YBR021W, strain FUR4, stronger effect = lower value 1 | locus YBR023C, strain chs3, stronger effect = lower value 0.992 | locus YBR171W, strain sec66, stronger effect = lower value 1 | locus YBR229C, strain ROT2, stronger effect = lower value 0.999 | locus YBR231C, strain swc5, stronger effect = lower value 0.989 | locus YBR279W, strain paf1, stronger effect = lower value 0.992 | locus YCL011C, strain gbp2, stronger effect = lower value 1 | locus YCL016C, strain dcc1, stronger effect = lower value 0.994 | locus YCL029C, strain bik1, stronger effect = lower value 1.03 | locus YCL061C, strain MRC1, stronger effect = lower value 0.995 | locus YCL069W, strain vba3, stronger effect = lower value 1 | locus YCR088W, strain abp1, stronger effect = lower value 1 | locus YDL005C, strain med2, stronger effect = lower value 0.992 | locus YDL035C, strain GPR1, stronger effect = lower value 1.03 | locus YDL040C, strain nat1, stronger effect = lower value 0.996 | locus YDL074C, strain BRE1, stronger effect = lower value 1.05 | locus YDL101C, strain DUN1, stronger effect = lower value 0.999 | locus YDL134C, strain PPH21, stronger effect = lower value 1.02 | locus YDL185W, strain tfp1, stronger effect = lower value 1.02 | locus YDL192W, strain arf1, stronger effect = lower value 1.02 | locus YDR001C, strain nth1, stronger effect = lower value 1 | locus YDR069C, strain doa4, stronger effect = lower value 0.986 | locus YDR101C, strain arx1, stronger effect = lower value 1.02 | locus YDR137W, strain rgp1, stronger effect = lower value 1.01 | locus YDR150W, strain NUM1, stronger effect = lower value 1.01 | locus YDR159W, strain sac3, stronger effect = lower value 0.982 | locus YDR162C, strain NBP2, stronger effect = lower value 1.01 | locus YDR195W, strain ref2 0.968 | locus YDR297W, strain sur2, stronger effect = lower value 1.01 | locus YDR318W, strain mcm21, stronger effect = lower value 1.03 | locus YDR334W, strain swr1, stronger effect = lower value 1 | locus YDR335W, strain msn5, stronger effect = lower value 0.998 | locus YDR388W, stronger effect = lower value 1.02 | locus YDR392W, strain spt3, stronger effect = lower value 1 | locus YDR502C, strain sam2, stronger effect = lower value 1.02 | locus YEL003W, strain gim4, stronger effect = lower value 0.995 | locus YEL037C, strain rad23, stronger effect = lower value 1.01 | locus YEL061C, strain CIN8 (second series), stronger effect = lower value 0.989 | locus YEL061C, strain CIN8, stronger effect = lower value 1 | locus YER015W, strain faa2, stronger effect = lower value 0.997 | locus YER016W, strain bim1, stronger effect = lower value 1 | locus YER110C, stronger effect = lower value 1.02 | locus YER111C, strain swi4, stronger effect = lower value 0.977 | locus YER155C, strain BEM2 (second series), stronger effect = lower value 1.01 | locus YER155C, strain BEM2, stronger effect = lower value 1.01 | locus YER167W, strain BCK2, stronger effect = lower value 1.02 | locus YFR010W, strain ubp6, stronger effect = lower value 0.998 | locus YGL078C, strain dbp3, stronger effect = lower value 1.02 | locus YGL086W, strain mad1, stronger effect = lower value 1.01 | locus YGL167C, strain pmr1, stronger effect = lower value 1 | locus YGL173C, strain kem1, stronger effect = lower value 0.984 | locus YGL227W, strain vid30, stronger effect = lower value 0.987 | locus YGL240W, strain doc1, stronger effect = lower value 0.982 | locus YGL248W, strain PDE1, stronger effect = lower value 1.03 | locus YGL253W, strain hxk2, stronger effect = lower value 0.995 | locus YGR078C, strain PAC10, stronger effect = lower value 1.02 | locus YGR135W, strain pre9, stronger effect = lower value 1.02 | locus YGR229C, strain SMI1, stronger effect = lower value 1.04 | locus YGR252W, strain gcn5, stronger effect = lower value 1.03 | locus YHR013C, strain ard1, stronger effect = lower value 0.995 | locus YHR027C, strain rpn1, stronger effect = lower value 0.994 | locus YHR030C, strain SLT2, stronger effect = lower value 0.999 | locus YHR079C, strain IRE1 (second series), stronger effect = lower value 1.03 | locus YHR094C, strain hxt1, stronger effect = lower value 1.01 | locus YHR129C, strain ARP1, stronger effect = lower value 1 | locus YHR142W, strain chs7, stronger effect = lower value 1.01 | locus YHR200W, strain rpn10, stronger effect = lower value 1.01 | locus YIL066C, strain RNR3, stronger effect = lower value 1.02 | locus YIL073C, strain SPO22, stronger effect = lower value 1.1 | locus YIL125W, strain kgd1, stronger effect = lower value 1.03 | locus YIR030C, strain dcg1, stronger effect = lower value 1.02 | locus YJL092W, strain hpr5, stronger effect = lower value 0.987 | locus YJL095W, strain BCK1 (second series), stronger effect = lower value 0.987 | locus YJL095W, strain BCK1, stronger effect = lower value 1.02 | locus YJL115W, strain asf1, stronger effect = lower value 1 | locus YJL129C, strain trk1, stronger effect = lower value 1.02 | locus YJL134W, strain LCB3, stronger effect = lower value 1 | locus YJL154C, strain vps35, stronger effect = lower value 1 | locus YJL164C, strain tpk1, stronger effect = lower value 1 | locus YJL166W, strain qcr8, stronger effect = lower value 0.992 | locus YJL168C, strain set2, stronger effect = lower value 1.02 | locus YJL187C, strain SWE1 (second series), stronger effect = lower value 1.01 | locus YJL187C, strain SWE1, stronger effect = lower value 1
